The values below come from PubChem BioAssay (NCI).

The structures appear in SMILES notation. Compounds without any hit were thinned out: in the full panel of roughly 79,000, 15% have a hit. Values without a mark were called inactive. Active and inactive are the calls of the source. Rule as the data show it: active = growth inhibition above about 70%; inactive = the rest.

The nature of assay [1]: NCI Yeast Anticancer Drug Screen. Data for the rad50 strain (AID 155).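 Also: 0% = growth of vehicle-only cultures of the same strain.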 To be noted: S. cerevisiae rad50 strain growth inhibition; at 50.0 µM; hits give high values. A digest of the protocol:
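A DNA repair-deficient yeast mutant serves as the test organism; compound-induced growth inhibition is calculated against vehicle-treated cells.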

The nature of assay [2]: NCI Yeast Anticancer Drug Screen. Data for the mec2-1 strain (AID 157). To be noted: S. cerevisiae mec2-1 strain, at 50.0 µM, hits give high values. The essentials: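 Each compound was tested on mec2-1 yeast, a strain altered in DNA damage repair or cell cycle control. Growth inhibition is reported relative to vehicle.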
Assay [3] in a line: NCI Yeast Anticancer Drug Screen. Data for the sgs1 mgt1 strain (AID 161).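 Also: 0% = growth of cultures given vehicle only.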 The conditions noted are these: S. cerevisiae sgs1 mgt1 strain, at 50.0 µM, hits give high values. The essentials: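 Read-out: growth inhibition vs vehicle controls. Cells: mutant yeast strain deficient in DNA damage repair.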
Assay [4] is described as follows: NCI Yeast Anticancer Drug Screen. Data for the cln2 rad14 strain (AID 165).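 Also: 0% = growth equal to vehicle treated cultures.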 The conditions noted are these: S. cerevisiae cln2 rad14 strain, at 50.0 µM, hits give high values. The essentials:
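Test compounds were added to cln2 rad14 yeast cultures; inhibition of growth was then determined by comparison with vehicle treatment.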

Assay [5] in a line: NCI Yeast Anticancer Drug Screen. Data for the bub3 strain (AID 167). To be noted: S. cerevisiae bub3 mutant strain, at 50.0 µM, hits give high values. A digest of the protocol:
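Inhibition values come from growth of compound-treated mutant yeast normalised to vehicle-treated controls.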

A short description of assay [6]: NCI Yeast Anticancer Drug Screen. Data for the mlh1 rad18 strain (AID 175). The conditions noted are these: S. cerevisiae mlh1 rad18 strain growth inhibition; at 50.0 µM; hits give high values. The essentials:
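Inhibition values reflect reduced growth of mutant yeast versus vehicle-treated controls following compound exposure; the mutations affect DNA damage repair.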

Regarding `N#Cc1c(-c2ccc(Cl)cc2)cn2c1[nH]c(=O)c1cc(Br)ccc12`, the growth inhibition in assay [1] was 6.45%; in assay [2] it was 0.95%; in assay [3] it was -18.4%; in assay [4] it was -12.6%; in assay [5], -3.4%; in assay [6], 14.4%.

On to `CCCCOc1ccc2c(c1)CC[C@@H]1[C@@H]2CC[C@]2(C)C(=O)N(CCCC)C(=O)C[C@@H]12`, for which the growth inhibition in assay [1] was 5%; in assay [2], -3.25%; in assay [3], 16.4%; in assay [4] it was -17.1%; in assay [5], 16.5%; in assay [6] it was 4.2%.

`CC(=O)OCCOCCN1CCN(c2c(O)c3c(c(O)c2Cl)C(=O)C=CC3=O)CC1`: the growth inhibition is 79.7% (active) in assay [1]; 88.2% (active) in assay [2]; 90.8% (active) in assay [3]; 87.1% (active) in assay [4]; 89.3% (active) in assay [5]; 89.8% (active) in assay [6].

Turning to `Cn1c(=O)c2[nH]c(Cl)nc2n(C)c1=O`, the growth inhibition is 9.6% in assay [1]; -23.6% in assay [2]; 6.7% in assay [3]; -3.8% in assay [4]; -16.6% in assay [5]; -8.55% in assay [6].

On to `CSCc1cc(C)ccc1NC(C)=O`, for which the growth inhibition was 0.5% in assay [1]; -7.85% in assay [2]; -0.75% in assay [3]; -16.5% in assay [4]; -13.2% in assay [5]; 10.8% in assay [6].

On to `BrC1CCC(OCc2ccccc2)C(OCc2ccccc2)C1` (stereo unspecified), for which the growth inhibition is -10.8% in assay [1]; 7.25% in assay [2]; 13.8% in assay [3]; 8.85% in assay [4]; 10.7% in assay [5]; -0.95% in assay [6].

For the compound `CCOC(=O)NC(Nc1ccc(Cl)cn1)(C(F)(F)F)C(F)(F)F`, the growth inhibition in assay [1] was -25.9%; in assay [2], -12.5%; in assay [3] it was -52.5%; in assay [4], -25.3%; in assay [5] it was -21.6%; in assay [6], -76.2%.

On to `Cc1ccccc1S(=O)(=O)OC1NS(=O)(=O)c2ccccc21` (stereo unspecified), for which the growth inhibition in assay [1] is 15.8%; in assay [2] it was -1%; in assay [3], -36.9%; in assay [4], -15.6%; in assay [5], -23.3%; in assay [6] it was 2.9%.

As to `O=C(O)c1cnc(Cl)c(Br)c1`, the growth inhibition in assay [1] was -12.1%; in assay [2] it was -3.35%; in assay [3], 6.7%; in assay [4] it was -17.9%; in assay [5], -27.1%; in assay [6], 2.5%.

Take `COC(=O)c1c2c(cc3nc4ccccc4nc13)OCO2`: the growth inhibition in assay [1] was 26.4%; in assay [2], 9.75%; in assay [3], 12.8%; in assay [4], -1.8%; in assay [5], 16.9%; in assay [6], 21.6%.

For `O=C1CCC2c3ccccc3NCN12` (stereo unspecified), the growth inhibition was 7.05% in assay [1]; 7.75% in assay [2]; -35.6% in assay [3]; 22.4% in assay [4]; -15.2% in assay [5]; -31.8% in assay [6].

For the compound `COc1cccc2c1C(=O)C1(O)CCCCC21` (stereo unspecified), the growth inhibition was -55.8% in assay [1]; -41.6% in assay [2]; -65.3% in assay [3]; -21.4% in assay [4]; -59.5% in assay [5]; -25.7% in assay [6].

As for `COc1ccc(CCCNC(=O)c2cc(OC)c(OC)cc2CCO)cc1OC`, the growth inhibition in assay [1] was 18.9%; in assay [2], 15.1%; in assay [3], -45.5%; in assay [4] it was -9.6%; in assay [5], -31.2%; in assay [6] it was -11.8%.

In the case of `Nc1ccn(CCO)c(=O)n1`, the growth inhibition was -3.95% in assay [1]; 2.05% in assay [2]; -23.2% in assay [3]; -0.8% in assay [4]; -5.3% in assay [5]; -7.95% in assay [6].

With `CCCCCCCCCCCCCC1CCC(CC)N1` (stereo unspecified), the growth inhibition was 92% (active) in assay [1]; 93.7% (active) in assay [2]; 92.2% (active) in assay [3]; 91.6% (active) in assay [4]; 91.8% (active) in assay [5]; 91.8% (active) in assay [6].

Take `N#CCCn1ncc(C#N)c1N`: the growth inhibition in assay [1] was 3.4%; in assay [2], -7.95%; in assay [3], -1.5%; in assay [4], -38.5%; in assay [5] it was -2.5%; in assay [6], 8.5%.

As to `CCCCCCCCCCCCCCCCN` (tested in a mixture with another compound), the growth inhibition is 29.9% in assay [1]; -11.1% in assay [2]; 7.9% in assay [3]; -24.1% in assay [4]; 26.5% in assay [5]; 17.4% in assay [6].

As for `CC(=O)Nc1cc(OC(C)=O)nc2c1CCC2`, the growth inhibition in assay [1] was 14.2%; in assay [2], -0.05%; in assay [3], -5.5%; in assay [4] it was 7.95%; in assay [5] it was -1.05%; in assay [6] it was 11.6%.

For `CCOc1cc2c(cnc3c4cc(OC)c(OC)cc4ccc23)cc1OC`, the growth inhibition is -8.6% in assay [1]; -15.2% in assay [2]; -13.5% in assay [3]; -6.25% in assay [4]; -17.9% in assay [5]; -16.6% in assay [6].

With `COc1cccc(C(=O)CCN(C)C)c1`, the growth inhibition in assay [1] was 33.4%; in assay [2] it was 0.35%; in assay [3] it was -2.8%; in assay [4] it was 12.1%; in assay [5], 18.1%; in assay [6], 28.1%.

Consider `NS(=O)(=O)c1ccc(NC(=S)/N=C\c2c(O)[nH]c(=O)[nH]c2=O)cc1`, for which the growth inhibition is -13% in assay [1]; -16.3% in assay [2]; -18.3% in assay [3]; 15.7% in assay [4]; -12.6% in assay [5]; -11% in assay [6].

Consider `C#C/C=C/CC1OC(C(Br)CC)CC(Br)C2CC1O2` (stereo unspecified), for which the growth inhibition is 20.6% in assay [1]; 16.8% in assay [2]; 36.4% in assay [3]; 24.4% in assay [4]; 32% in assay [5]; -18.2% in assay [6].

Consider `COc1c(F)c(F)c(/C(O)=C\c2nc3ccccc3[nH]c2=O)c(F)c1F`, for which the growth inhibition in assay [1] is -19.6%; in assay [2], -22.9%; in assay [3] it was -17.4%; in assay [4], 13.6%; in assay [5], -2.05%; in assay [6] it was -11.3%.

For `CSc1ccc(C(N)=O)cn1`, the growth inhibition is -1.2% in assay [1]; -12.2% in assay [2]; -7.05% in assay [3]; -36% in assay [4]; -22.1% in assay [5]; 1.15% in assay [6].

For the compound `COC1OC(CO)C(O)C2OCCOCCOC3C(OC)OC(CO)C(O)C3OCCOCCOC12` (stereo unspecified), the growth inhibition in assay [1] was -2.65%; in assay [2] it was -4.4%; in assay [3], 5.9%; in assay [4], -7.7%; in assay [5] it was -0.5%; in assay [6] it was 18.5%.

For the compound `Cc1ccc(Cl)cc1NC(=O)/C=C/c1ccccc1`, the growth inhibition is 3.05% in assay [1]; 8.4% in assay [2]; 6.4% in assay [3]; -7.35% in assay [4]; 10.5% in assay [5]; 18.6% in assay [6].

As for `C=CCN1C(=O)CS/C1=N\NC(=O)c1c(C)nc2sccn12`, the growth inhibition is -16.3% in assay [1]; -4.15% in assay [2]; -8.95% in assay [3]; -7.4% in assay [4]; -22.8% in assay [5]; -28.4% in assay [6].

`COc1ccc(C(=O)c2ccc(Cl)cc2)c(O)c1OC`: the growth inhibition in assay [1] is -5.85%; in assay [2] it was -6.55%; in assay [3] it was -1.7%; in assay [4], 3.9%; in assay [5], 19.4%; in assay [6], -9.4%.

With `O=C(CCC1CCCC1)Oc1ccccc1C(=O)O`, the growth inhibition in assay [1] was -1.9%; in assay [2] it was -9.65%; in assay [3], 7.1%; in assay [4], -42.7%; in assay [5], 9.5%; in assay [6], 3.4%.

On to `CN1CCCC1c1cccnc1.O=C(O)c1ccccc1O.O=C([O-])c1ccccc1[OH2+].O=C([O-])c1ccccc1[OH2+].O=C([O-])c1ccccc1[OH2+].[Mn+2]` (stereo unspecified), for which the growth inhibition in assay [1] is 1.55%; in assay [2], -14.2%; in assay [3], -10.3%; in assay [4] it was -29.6%; in assay [5], -45.8%; in assay [6], 7.3%.

On to `CCC1=CCN(c2cc(C)ccn2)OC1c1ccc(OC)cc1` (stereo unspecified), for which the growth inhibition in assay [1] is 47.9%; in assay [2], 6.15%; in assay [3], 48.4%; in assay [4], 14.3%; in assay [5], 61%; in assay [6], 6.35%.

As to `CC(C)CC1CC(=O)NC1C(=O)O` (stereo unspecified), the growth inhibition in assay [1] is -14.2%; in assay [2], 0.35%; in assay [3] it was -13.2%; in assay [4], -26.1%; in assay [5], -0.85%; in assay [6], -28.9%.

In the case of `NC1=NOC(=O)C1c1ccccc1` (stereo unspecified), the growth inhibition is -19.1% in assay [1]; -45.3% in assay [2]; -10.2% in assay [3]; 2.55% in assay [4]; -9.5% in assay [5]; -19.8% in assay [6].

In the case of `C=CC12c3c4cc(OC)cc3OC1C(O)CCC2CC4` (stereo unspecified), the growth inhibition was -8.05% in assay [1]; 8.85% in assay [2]; -6.2% in assay [3]; 9.85% in assay [4]; 4.5% in assay [5]; 5.65% in assay [6].

For `CCCCCNC(=O)c1ccc([N+](=O)[O-])cc1`, the growth inhibition in assay [1] is 7.35%; in assay [2], -1.75%; in assay [3], 3.75%; in assay [4], 4.85%; in assay [5] it was -1%; in assay [6], 13.9%.

As to `Cc1ccc(C)c(NC(=O)C(=O)C(C#N)c2c(Cl)cccc2Cl)c1` (stereo unspecified), the growth inhibition in assay [1] was -23.2%; in assay [2], 16.5%; in assay [3], 44.5%; in assay [4], -24.4%; in assay [5] it was 6.35%; in assay [6], 28.9%.
